Results reported in ChEMBL document CHEMBL4513149, “CO-ADD screening of MMV (CH) - MMV compounds” (2021).
Results with a measured potency or affinity are listed apart.

Experiments:
Klebsiella pneumoniae = conditions: Concentration 20 uM; ASSAY_TEST Inhibition of Bacterial Growth; detection method Absorption (OD600); MEDIA CAMHB; plate type 384well; NBS; CORNING #3640; time 18 hr
Candida albicans = conditions: 20 µM
Cryptococcus neoformans = conditions: Concentration 20 uM; ASSAY_TEST Inhibition of Fungal Growth; detection method Resazurin; Absorption (OD600-OD570); plate type 384well; NBS; CORNING #3640

SMILES	Inhibition (Klebsiella pneumoniae)	Inhibition (Candida albicans)	Inhibition (Cryptococcus neoformans)
COc1nc2ccc(Br)cc2cc1[C@@H](c1ccccc1)[C@@](O)(CCN(C)C)c1cccc2ccccc12.O=C(O)C(F)(F)F	17.53%	4.38%	56.58%
c1ccc(Oc2ccc(-c3cc(N4CCOCC4)[nH]n3)cc2)cc1	8.77%	5.83%	-7.11%
COc1ccc(C2=NN(C3CCCCCC3)C(=O)[C@@H]3CC=CC[C@H]23)cc1OCCCCOc1ccc(-c2nnn[nH]2)cc1	8.89%	6.64%	-7.83%
CN1CCN(c2nccc3[nH]c(-c4cccc(F)c4)cc23)CC1	12.23%	5.85%	5.1%
COC(=O)c1cccc2oc(-c3cccc(OC)c3NC(=O)c3cc(-c4ccccc4)on3)nc12	13.16%	8.19%	-3.51%
O=C(c1cc2ccccc2o1)N1CCN(Cc2ccc3c(c2)OCO3)CC1	9.23%	-0.54%	-15.32%
Nc1ncnc2c1c(-c1cnc3ccccc3c1)nn2CC1CCNCC1	4.12%	2.53%	-1.76%
Cc1ccc(Oc2ccc(NC(=O)CNc3ccccc3N3CCCC3=O)cc2)cc1	9.79%	2.74%	-10.82%
CCOC(=O)c1noc(N)c1-c1ccccc1	13.91%	3.66%	-9.75%
Cc1nc(-c2ccccn2)nc(NCCc2ccc(S(C)(=O)=O)cc2)c1Cl	10.15%	4.79%	2.36%
O=C(Nc1c(O)cccc1-c1nc2c(C(=O)O)cccc2o1)c1cc(-c2ccccc2)on1	-9.4%	3.49%	-10.86%
COc1cc(C2=NCCN2)ccc1-n1cc(-c2cccc(C3=NCCN3)c2)nn1.O=CO.O=CO	8.01%	2.32%	7.56%
COc1cc(-c2cc(-c3ccc(S(C)(=O)=O)cc3)cnc2N)ccc1O	7.56%	3.91%	-7.2%
CC(Oc1ccccc1)C(=O)Nc1nc(-c2ccccn2)cs1 (stereo unspecified)	-2.79%	-0.26%	-5.96%
FC(F)(F)c1ccc(N(c2cccnc2)C2CCN(c3ccc(C(F)(F)F)cn3)CC2)cc1	14.96%	2.59%	-3.19%
O=C(Nc1nc(-c2ccccn2)cs1)C1CC1c1ccccc1F (stereo unspecified)	21.19%	5.33%	-9.59%
Cc1nnc(NCc2cccc(Cl)c2)c2ccccc12	13.85%	3.34%	-11.95%
CN1CCN(c2nccc3nc(-c4ccc(F)c(F)c4)[nH]c23)CC1	17.85%	1.66%	-6.31%
Cc1ccc(S(=O)(=O)N2CCN(C(=O)c3cc(-c4ccccc4)n[nH]3)CC2)cc1	-15.32%	6.95%	-7.39%
COc1cc(C(F)(F)F)nc2ccc(C)c(N)c12	11.25%	6.41%	-9.66%
CCc1nc2ccccc2n1CC(O)COc1cc(C)ccc1Cl (stereo unspecified)	3.05%	1.23%	-20.36%
CN1CCN(S(=O)(=O)c2ccc(-c3ccc4c(Nc5ncc(Cl)cn5)ccnc4c3)cc2)CC1	7.93%	4.17%	-3.42%
